Source: the supplement of paper PMC10849652
Of roughly 8,800 targets only a part is listed; those with a hit were picked by preference. About 0.5% of all pairs of compound and target were hits.

What was measured:
Experiment in all cases: log2 fold change, soluble protein after heating vs DMSO (PISA); higher = thermal stabilisation; K562 lysate, 10 uM; active = over 0.2 and 3.5 SD of the protein, either way, in both replicates (recomputed)
alvocidib = compound: CN1CC[C@H](c2c(O)cc(O)c3c(=O)cc(-c4ccccc4Cl)oc23)[C@H](O)C1 [alvocidib]
Method in brief: (§1)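 Dounce homogenisation of K562 pellets in PBS pH 7.4 with 1 mM MgCl2 produced a crude extract, used at 1 mg/mL protein. Exposure to 10 μM compound lasted 30 min, and aliquots were then heated for 3 min across 48°C-58°C, pooled and brought to 0.5% NP-40 at 4°C. The supernatant after 21,000xg for 90 min was quantified by TMTpro 16plex LC-MS/MS with channel sums equalised. Duplicate values are given as log-two fold change in thermal stability relative to solvent controls.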

Tubastatin A = compound: CN1CCc2c(c3ccccc3n2Cc2ccc(C(=O)NO)cc2)C1 [Tubastatin A]
Method in brief: as §1

[1] = compound: CNC(=O)C1=CC=CC=C1NC2=NC(=NC=C2Cl)NC3=C(C=C(C=C3)N4CCOCC4)OC
Method in brief: as §1

defactinib = compound: CNC(=O)c1ccc(Nc2ncc(C(F)(F)F)c(NCc3nccnc3N(C)S(C)(=O)=O)n2)cc1 [defactinib]
Method in brief: as §1

[2] = compound: CNc1nc(-c2ccc3c(N)n[nH]c3c2)cc(N2C[C@@H](C(=O)NC3CCCCC3)CC[C@H]2C)n1
Method in brief: as §1

encorafenib = compound: COC(=O)N[C@@H](C)CNc1nccc(-c2cn(C(C)C)nc2-c2cc(Cl)cc(NS(C)(=O)=O)c2F)n1 [encorafenib]
Method in brief: as §1

[3] = compound: COC(=O)[C@H](CCSC)NC(=O)C1=C(C=C(C=C1)NC[C@H](CS)N)C2=CC=CC=C2
Method in brief: as §1

alisertib = compound: COc1cc(Nc2ncc3c(n2)-c2ccc(Cl)cc2C(c2c(F)cccc2OC)=NC3)ccc1C(=O)O [alisertib]
Method in brief: as §1

[4] = compound: COc1cc2nc(-c3cc(F)ccc3O)nc(N[C@@H]3CNC[C@H]3C(C)(C)O)c2cc1OC
Method in brief: as §1

gefitinib = compound: COc1cc2ncnc(Nc3ccc(F)c(Cl)c3)c2cc1OCCCN1CCOCC1 [gefitinib]
Method in brief: as §1

Measured: log2 fold change

CCNA2 (UniProt P20248)
Sequence of UniProt P20248 (P20248 whole entry, looked up): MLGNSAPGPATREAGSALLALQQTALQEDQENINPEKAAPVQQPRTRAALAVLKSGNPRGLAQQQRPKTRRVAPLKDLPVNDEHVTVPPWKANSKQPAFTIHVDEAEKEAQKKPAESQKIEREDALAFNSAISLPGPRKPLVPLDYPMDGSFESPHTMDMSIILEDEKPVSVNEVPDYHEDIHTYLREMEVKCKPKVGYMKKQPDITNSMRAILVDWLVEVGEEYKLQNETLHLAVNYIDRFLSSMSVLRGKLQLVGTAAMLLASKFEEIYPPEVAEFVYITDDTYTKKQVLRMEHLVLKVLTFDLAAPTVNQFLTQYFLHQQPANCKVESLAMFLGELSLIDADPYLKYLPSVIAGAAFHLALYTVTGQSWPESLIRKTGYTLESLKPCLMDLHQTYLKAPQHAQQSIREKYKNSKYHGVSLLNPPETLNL
inactive: alvocidib 0.044 | Tubastatin A 0.011 | [1] -0.002 | defactinib 0.037 | [2] -0.017 | encorafenib 0.005 | [3] -0.012 | alisertib -0.029 | [4] 0.176 | gefitinib 0.019

ATXN2 (UniProt Q99700)
inactive: alvocidib 0.046 | Tubastatin A -0.047 | [1] 0.016 | defactinib -0.019 | [2] 0.001 | encorafenib 0.018 | [3] -0.003 | alisertib -0.032 | [4] 0.011 | gefitinib 0.006

CAMLG (UniProt P49069)
Sequence of UniProt P49069 (P49069 whole entry, looked up): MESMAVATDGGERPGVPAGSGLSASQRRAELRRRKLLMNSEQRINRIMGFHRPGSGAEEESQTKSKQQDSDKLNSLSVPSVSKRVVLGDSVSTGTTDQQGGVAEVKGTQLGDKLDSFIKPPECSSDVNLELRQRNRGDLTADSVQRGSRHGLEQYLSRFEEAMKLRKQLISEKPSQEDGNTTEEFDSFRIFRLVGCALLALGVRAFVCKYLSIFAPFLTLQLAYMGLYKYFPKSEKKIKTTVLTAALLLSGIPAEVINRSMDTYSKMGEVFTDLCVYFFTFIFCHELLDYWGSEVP
inactive: alvocidib 0.051 | Tubastatin A -0.037 | [1] 0.044 | defactinib 0.067 | [2] -0.012 | encorafenib 0.09 | [3] -0.13 | alisertib 0.136 | [4] 0.006 | gefitinib 0.028

CALM2 (UniProt P0DP24)
inactive: alvocidib -0.063 | Tubastatin A 0.018 | [1] -0.059 | defactinib -0.016 | [2] 0.124 | encorafenib 0.03 | [3] -0.085 | alisertib 0.011 | [4] 0.026 | gefitinib -0.13

CDC7 (UniProt O00311)
inactive: alvocidib -0.081 | Tubastatin A -0.112 | [1] 0.077 | defactinib 0.007 | [2] 0.042 | encorafenib 0.011 | [3] 0.078 | alisertib -0.059 | [4] -0.04 | gefitinib -0.036

CEP76 (UniProt Q8TAP6)
inactive: alvocidib -0.031 | Tubastatin A -0.015 | [1] 0.03 | defactinib 0.084 | [2] -0.023 | encorafenib -0.006 | [3] 0.005 | alisertib 0.002 | [4] 0 | gefitinib 0.001

ATP9B (UniProt O43861)
inactive: alvocidib -0.076 | Tubastatin A 0.048 | [1] 0.044 | defactinib -0.117 | [2] -0.018 | encorafenib 0.068 | [3] 0.012 | alisertib -0.081 | [4] 0.16 | gefitinib -0.015

CDC40 (UniProt O60508)
Sequence of UniProt O60508 (O60508 whole entry, looked up): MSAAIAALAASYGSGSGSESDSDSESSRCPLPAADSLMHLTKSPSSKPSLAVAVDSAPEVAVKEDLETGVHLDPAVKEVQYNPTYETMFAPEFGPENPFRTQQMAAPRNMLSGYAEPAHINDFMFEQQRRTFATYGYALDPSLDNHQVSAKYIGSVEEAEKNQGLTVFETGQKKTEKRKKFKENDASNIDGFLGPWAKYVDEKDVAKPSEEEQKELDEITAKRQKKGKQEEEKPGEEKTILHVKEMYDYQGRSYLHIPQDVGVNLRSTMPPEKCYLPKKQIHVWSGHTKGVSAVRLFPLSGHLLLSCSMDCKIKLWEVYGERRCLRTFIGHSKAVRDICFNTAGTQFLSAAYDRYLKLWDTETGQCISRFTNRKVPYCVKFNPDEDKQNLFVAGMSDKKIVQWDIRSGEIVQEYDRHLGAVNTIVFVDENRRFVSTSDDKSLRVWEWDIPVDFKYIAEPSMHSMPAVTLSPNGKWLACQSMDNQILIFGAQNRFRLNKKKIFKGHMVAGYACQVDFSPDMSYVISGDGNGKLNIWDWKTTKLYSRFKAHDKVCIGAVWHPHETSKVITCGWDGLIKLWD
inactive: alvocidib 0.016 | Tubastatin A 0.147 | [1] 0.045 | defactinib -0.002 | [2] 0.069 | encorafenib 0.095 | [3] 0.069 | alisertib -0.049 | [4] 0.034 | gefitinib -0.021

CAD (UniProt P27708)
inactive: alvocidib 0 | Tubastatin A -0.063 | [1] 0.01 | defactinib -0.022 | [2] -0.008 | encorafenib 0.001 | [3] 0.067 | alisertib -0.007 | [4] -0.015 | gefitinib -0.032

BLOC1S6 (UniProt Q9UL45)
inactive: alvocidib -0.028 | Tubastatin A 0.033 | [1] 0.051 | defactinib 0.014 | [2] 0.082 | encorafenib 0.147 | [3] 0.056 | alisertib -0.22 | [4] -0.036 | gefitinib 0.047

CHD4 isoform 2 (UniProt Q14839)
inactive: alvocidib -0.004 | Tubastatin A -0.069 | [1] -0.014 | defactinib 0.007 | [2] 0.017 | encorafenib 0.013 | [3] 0.087 | alisertib 0.016 | [4] -0.007 | gefitinib -0.014

BAG4 (UniProt O95429)
Sequence of UniProt O95429 (O95429 whole entry, looked up): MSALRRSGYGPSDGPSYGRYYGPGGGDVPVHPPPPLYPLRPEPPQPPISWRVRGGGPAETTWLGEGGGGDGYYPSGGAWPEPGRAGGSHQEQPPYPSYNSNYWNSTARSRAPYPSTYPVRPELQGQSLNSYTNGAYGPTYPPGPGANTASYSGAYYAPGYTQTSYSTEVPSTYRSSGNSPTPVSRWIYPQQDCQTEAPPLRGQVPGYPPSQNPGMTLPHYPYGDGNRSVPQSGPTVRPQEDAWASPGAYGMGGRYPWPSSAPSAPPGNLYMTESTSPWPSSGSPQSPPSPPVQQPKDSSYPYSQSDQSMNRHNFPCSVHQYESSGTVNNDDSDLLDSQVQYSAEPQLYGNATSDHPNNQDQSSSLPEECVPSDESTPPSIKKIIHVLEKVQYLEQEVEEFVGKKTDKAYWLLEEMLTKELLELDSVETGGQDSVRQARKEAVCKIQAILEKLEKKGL
inactive: alvocidib 0.04 | Tubastatin A -0.096 | [1] -0.01 | defactinib -0.001 | [2] 0.023 | encorafenib -0.032 | [3] 0.005 | alisertib -0.023 | [4] 0.003 | gefitinib 0.039

CCPG1 isoform 5 (UniProt Q9ULG6)
active: [4] 0.303
inactive: alvocidib 0.029 | Tubastatin A 0.006 | [1] 0.028 | defactinib -0.03 | [2] -0.02 | encorafenib 0.049 | [3] -0.165 | alisertib -0.073 | gefitinib -0.061

CAMK2G isoform 8 (UniProt Q13555)
active: alvocidib 0.334
inactive: Tubastatin A -0.098 | [1] 0.223 | defactinib 0.006 | [2] 0.034 | encorafenib -0.199 | [3] -0.007 | alisertib -0.013 | [4] 0.144 | gefitinib -0.013

CALB2 (UniProt P22676)
inactive: alvocidib -0.028 | Tubastatin A -0.022 | [1] -0.028 | defactinib -0.062 | [2] 0.034 | encorafenib -0.014 | [3] -0.003 | alisertib -0.008 | [4] -0.01 | gefitinib 0.112

CES2 isoform 4 (UniProt O00748)
inactive: alvocidib 0.021 | Tubastatin A -0.065 | [1] 0.09 | defactinib -0.111 | [2] 0.219 | encorafenib 0.075 | [3] 0.01 | alisertib -0.084 | [4] -0.002 | gefitinib -0.061

C12orf45 (UniProt Q8N5I9)
inactive: alvocidib -0.13 | Tubastatin A 0.007 | [1] 0.004 | defactinib -0.042 | [2] 0.036 | encorafenib 0.05 | [3] -0.06 | alisertib 0.016 | [4] 0.01 | gefitinib 0.011

CDK5RAP2 (UniProt Q96SN8)
inactive: alvocidib 0.018 | Tubastatin A -0.15 | [1] 0.009 | defactinib 0.037 | [2] -0.007 | encorafenib 0.045 | [3] 0.012 | alisertib -0.007 | [4] -0.144 | gefitinib -0.021

CASC1 (UniProt Q6TDU7)
inactive: alvocidib -0.023 | Tubastatin A 0.317

CD63 (UniProt P08962)
inactive: alvocidib -0.184 | Tubastatin A 0.023 | [1] -0.013 | defactinib 0.089 | [2] -0.101 | encorafenib 0.046 | [3] -0.055 | alisertib 0.01 | [4] -0.02 | gefitinib -0.023

BRAT1 (UniProt Q6PJG6)
inactive: alvocidib -0.018 | Tubastatin A -0.143 | [1] 0.031 | defactinib -0.046 | [2] -0.041 | encorafenib 0.01 | [3] 0.024 | alisertib -0.008 | [4] 0.018 | gefitinib -0.007

BPHL (UniProt Q86WA6)
Sequence of UniProt Q86WA6 (Q86WA6 whole entry, looked up): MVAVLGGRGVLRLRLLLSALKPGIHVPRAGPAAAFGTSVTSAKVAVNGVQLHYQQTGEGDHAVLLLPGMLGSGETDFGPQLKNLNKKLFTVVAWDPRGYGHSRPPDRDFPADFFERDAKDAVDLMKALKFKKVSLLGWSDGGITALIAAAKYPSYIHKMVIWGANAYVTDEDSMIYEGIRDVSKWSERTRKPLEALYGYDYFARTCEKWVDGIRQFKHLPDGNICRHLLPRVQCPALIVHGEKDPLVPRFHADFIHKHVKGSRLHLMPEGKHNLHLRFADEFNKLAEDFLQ
inactive: alvocidib 0.004 | Tubastatin A -0.006 | [1] -0.048 | defactinib 0.036 | [2] -0.137 | encorafenib -0.002 | [3] 0.004 | alisertib 0.085 | [4] -0.028 | gefitinib 0.009

ATAD3B (UniProt Q5T9A4)
Sequence of UniProt Q5T9A4 (Q5T9A4 whole entry, looked up): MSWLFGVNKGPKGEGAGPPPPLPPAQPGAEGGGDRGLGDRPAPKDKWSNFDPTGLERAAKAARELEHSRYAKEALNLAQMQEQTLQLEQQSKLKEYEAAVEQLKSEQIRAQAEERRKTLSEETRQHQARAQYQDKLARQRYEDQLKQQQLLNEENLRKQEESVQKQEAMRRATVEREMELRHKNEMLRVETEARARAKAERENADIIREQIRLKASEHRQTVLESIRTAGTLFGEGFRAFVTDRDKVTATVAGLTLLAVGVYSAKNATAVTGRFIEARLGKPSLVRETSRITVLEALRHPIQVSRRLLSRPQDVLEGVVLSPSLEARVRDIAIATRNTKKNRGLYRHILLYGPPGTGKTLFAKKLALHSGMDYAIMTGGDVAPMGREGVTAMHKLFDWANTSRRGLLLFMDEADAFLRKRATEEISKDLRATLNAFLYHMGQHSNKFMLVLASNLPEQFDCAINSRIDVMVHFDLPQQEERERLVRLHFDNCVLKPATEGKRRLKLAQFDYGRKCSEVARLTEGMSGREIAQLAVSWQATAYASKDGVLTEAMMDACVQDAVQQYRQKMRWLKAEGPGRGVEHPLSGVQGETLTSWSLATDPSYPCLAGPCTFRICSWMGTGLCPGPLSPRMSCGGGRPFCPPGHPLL
inactive: alvocidib 0.124 | Tubastatin A 0.047 | [1] -0.029 | defactinib 0.046 | [2] 0.039 | encorafenib 0.016 | [3] -0.128 | alisertib 0.006 | [4] -0.008 | gefitinib -0.001

C5orf51 (UniProt A6NDU8)
Sequence of UniProt A6NDU8 (A6NDU8 whole entry, looked up): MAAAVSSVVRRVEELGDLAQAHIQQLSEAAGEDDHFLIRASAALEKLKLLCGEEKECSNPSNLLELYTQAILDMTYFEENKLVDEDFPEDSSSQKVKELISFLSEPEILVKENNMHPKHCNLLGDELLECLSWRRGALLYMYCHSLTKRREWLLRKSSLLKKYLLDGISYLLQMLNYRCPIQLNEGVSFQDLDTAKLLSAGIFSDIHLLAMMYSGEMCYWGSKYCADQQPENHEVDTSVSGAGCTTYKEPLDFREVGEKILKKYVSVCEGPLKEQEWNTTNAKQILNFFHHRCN
inactive: alvocidib 0.075 | Tubastatin A -0.123 | [1] -0.01 | defactinib -0.045 | [2] -0.043 | encorafenib -0.006 | [3] 0.144 | alisertib 0.023 | [4] 0.038 | gefitinib 0.056

BMS1 (UniProt Q14692)
inactive: alvocidib -0.016 | Tubastatin A -0.024 | [1] 0.042 | defactinib 0.053 | [2] 0.007 | encorafenib 0.075 | [3] 0.01 | alisertib 0.035 | [4] -0.01 | gefitinib -0.042

CAPNS1 (UniProt P04632)
inactive: alvocidib 0.021 | Tubastatin A -0.022 | [1] 0.032 | defactinib 0.027 | [2] -0.005 | encorafenib 0.022 | [3] -0.129 | alisertib -0.012 | [4] -0.051 | gefitinib -0.062

BCORL1 isoform 3 (UniProt Q5H9F3)
Sequence of UniProt Q5H9F3 (Q5H9F3 whole entry, looked up): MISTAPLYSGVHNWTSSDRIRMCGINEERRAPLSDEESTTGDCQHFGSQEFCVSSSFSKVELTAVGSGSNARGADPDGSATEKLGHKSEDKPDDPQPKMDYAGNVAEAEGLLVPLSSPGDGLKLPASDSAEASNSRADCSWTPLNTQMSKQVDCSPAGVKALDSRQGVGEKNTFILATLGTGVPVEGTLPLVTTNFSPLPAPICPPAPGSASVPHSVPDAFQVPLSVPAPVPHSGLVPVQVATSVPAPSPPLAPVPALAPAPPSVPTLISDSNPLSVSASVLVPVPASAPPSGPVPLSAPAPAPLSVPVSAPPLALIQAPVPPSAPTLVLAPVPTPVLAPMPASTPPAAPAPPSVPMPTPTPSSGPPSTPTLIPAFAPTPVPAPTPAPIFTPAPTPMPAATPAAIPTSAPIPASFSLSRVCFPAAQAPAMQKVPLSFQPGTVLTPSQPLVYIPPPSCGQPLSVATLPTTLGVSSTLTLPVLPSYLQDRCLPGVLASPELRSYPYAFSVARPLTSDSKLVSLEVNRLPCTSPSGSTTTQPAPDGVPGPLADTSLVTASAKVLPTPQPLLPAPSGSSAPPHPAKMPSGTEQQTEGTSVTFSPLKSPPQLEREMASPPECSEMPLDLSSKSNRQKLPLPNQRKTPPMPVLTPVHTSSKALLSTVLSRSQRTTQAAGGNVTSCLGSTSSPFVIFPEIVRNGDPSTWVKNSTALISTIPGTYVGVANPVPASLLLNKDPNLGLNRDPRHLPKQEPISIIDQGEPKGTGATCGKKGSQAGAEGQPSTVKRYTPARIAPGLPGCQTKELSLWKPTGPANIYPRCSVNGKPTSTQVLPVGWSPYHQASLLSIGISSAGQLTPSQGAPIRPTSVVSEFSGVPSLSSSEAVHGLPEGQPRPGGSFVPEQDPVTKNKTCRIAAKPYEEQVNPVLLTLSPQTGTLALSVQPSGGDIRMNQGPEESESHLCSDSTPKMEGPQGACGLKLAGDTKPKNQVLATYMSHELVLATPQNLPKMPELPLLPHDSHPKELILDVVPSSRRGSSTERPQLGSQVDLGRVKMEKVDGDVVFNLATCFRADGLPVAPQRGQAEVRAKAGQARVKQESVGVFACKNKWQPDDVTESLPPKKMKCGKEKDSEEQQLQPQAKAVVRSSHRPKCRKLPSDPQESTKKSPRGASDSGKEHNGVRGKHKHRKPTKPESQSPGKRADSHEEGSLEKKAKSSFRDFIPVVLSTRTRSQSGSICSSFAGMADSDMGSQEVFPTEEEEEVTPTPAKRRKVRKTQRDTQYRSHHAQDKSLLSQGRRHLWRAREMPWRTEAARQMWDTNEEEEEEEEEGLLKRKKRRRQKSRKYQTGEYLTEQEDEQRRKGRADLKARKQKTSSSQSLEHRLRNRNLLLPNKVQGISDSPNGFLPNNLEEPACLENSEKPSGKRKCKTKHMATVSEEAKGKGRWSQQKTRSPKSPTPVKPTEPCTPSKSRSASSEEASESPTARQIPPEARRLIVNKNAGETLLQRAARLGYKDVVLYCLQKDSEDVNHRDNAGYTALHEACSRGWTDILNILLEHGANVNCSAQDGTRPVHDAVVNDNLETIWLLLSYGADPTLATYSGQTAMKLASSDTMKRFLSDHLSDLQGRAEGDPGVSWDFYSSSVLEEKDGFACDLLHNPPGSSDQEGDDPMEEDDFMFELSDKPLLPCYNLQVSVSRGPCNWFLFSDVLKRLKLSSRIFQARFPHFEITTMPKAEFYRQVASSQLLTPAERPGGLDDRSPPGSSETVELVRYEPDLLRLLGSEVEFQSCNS
inactive: alvocidib -0.328 | Tubastatin A -0.006 | [1] -0.064 | defactinib -0.213 | [2] 0.113 | encorafenib 0.022 | [3] 0.021

CCDC25 (UniProt Q86WR0)
Sequence of UniProt Q86WR0 (Q86WR0 whole entry, looked up): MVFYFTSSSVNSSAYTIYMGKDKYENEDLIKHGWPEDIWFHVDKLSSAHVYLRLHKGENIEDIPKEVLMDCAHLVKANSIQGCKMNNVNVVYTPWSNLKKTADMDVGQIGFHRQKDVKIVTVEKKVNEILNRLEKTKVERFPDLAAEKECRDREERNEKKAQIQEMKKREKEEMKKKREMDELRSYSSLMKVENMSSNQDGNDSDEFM
inactive: alvocidib 0.132 | Tubastatin A 0 | [1] -0.012 | defactinib -0.025 | [2] 0.075 | encorafenib 0.008 | [3] 0.083 | alisertib -0.027 | [4] -0.005 | gefitinib 0.01
